This passage reports potency estimated from few doses results from publication PMC11062922 (Nature Chemical Biology, 2023).

Molecules are shown by their SMILES. Read-outs that look alike come from different tables or passages of the source.

Holding throughout (set-up): species or system human, MV4-11 + K-562 + COLO205 + SK-N-BE2 + OVCAR-8
Test [1] concerns ADRBK1. The conditions noted are these: read-out: apparent Kd, n = 1.
In test [2] the test system is AKT1. The conditions noted are these: read-out: apparent Kd, n = 1.
Test [3] relates to MAP2K3. The conditions noted are these: read-out: apparent Kd; compound concentrations:100 nM and 1000 nM (sheet 'Samples'); n = 1.
Test [4] relates to MAPK10. The conditions noted are these: read-out: apparent Kd, n = 1.
For test [5], the system named is MAPK11. The conditions noted are these: read-out: apparent Kd, n = 1.
In test [6] the test system is MAPK9. The conditions noted are these: read-out: apparent Kd, n = 1.
The subject of test [7] is MAPKAPK2. The conditions noted are these: read-out: apparent Kd, n = 1.
In test [8] the test system is CAMK4. The conditions noted are these: read-out: apparent Kd; compound concentrations:100 nM and 1000 nM (sheet 'Samples'); n = 1.
The test system of test [9] is CDK6. The conditions noted are these: read-out: apparent Kd, n = 1.
Test [10] concerns FLT3. The conditions noted are these: read-out: apparent Kd; compound concentrations:100 nM and 1000 nM (sheet 'Samples'); n = 1.
Test [11] has as its system MAP2K1. The conditions noted are these: read-out: apparent Kd; compound concentrations:100 nM and 1000 nM (sheet 'Samples'); n = 1.
The subject of test [12] is NNT. The conditions noted are these: read-out: apparent Kd; compound concentrations:100 nM and 1000 nM (sheet 'Samples'); n = 1.
The subject of test [13] is NQO1. The conditions noted are these: read-out: apparent Kd, n = 1.
In test [14] the test system is AKT2. The conditions noted are these: read-out: apparent Kd; compound concentrations: 100 nM and 1000 nM (sheet 'Samples'), CATDS: 0.124185471208428; n = 1.
Test [15] concerns AKT3. The conditions noted are these: read-out: apparent Kd; compound concentrations: 100 nM and 1000 nM (sheet 'Samples'), CATDS: 0.12570475509553999; n = 1.
Test [16] deals with ILK. The conditions noted are these: read-out: apparent Kd; compound concentrations: 100 nM and 1000 nM (sheet 'Samples'), CATDS: 0.12734816485016201; n = 1.
Test [17] deals with MAP2K2. The conditions noted are these: read-out: apparent Kd, compound concentrations: 100 nM and 1000 nM (sheet 'Samples'), n = 1.
For test [18], the system named is RIOK2. The conditions noted are these: read-out: apparent Kd, n = 1.
The subject of test [19] is ADK. The conditions noted are these: read-out: apparent Kd, n = 1.
The subject of test [20] is COX5A. The conditions noted are these: read-out: apparent Kd, compound concentrations: 100 nM and 1000 nM (sheet 'Samples'), n = 1.
The test system of test [21] is RAN. The conditions noted are these: read-out: apparent Kd; compound concentrations: 100 nM and 1000 nM (sheet 'Samples'), CATDS: 0.206069741930102; n = 1.
Test [22] relates to PIK3CB. The conditions noted are these: read-out: apparent Kd; compound concentrations:100 nM and 1000 nM (sheet 'Samples'); n = 1.
In test [23] the test system is PIK3CD. The conditions noted are these: read-out: apparent Kd; compound concentrations:100 nM and 1000 nM (sheet 'Samples'); n = 1.
In test [24] the test system is CSNK1A1. The conditions noted are these: read-out: apparent Kd; compound concentrations: 100 nM and 1000 nM (sheet 'Samples'), CATDS: 6.6366617124681102E-2; n = 1.
Test [25] has as its system CSNK1D. The conditions noted are these: read-out: apparent Kd; compound concentrations: 100 nM and 1000 nM (sheet 'Samples'), CATDS: 0.21669980545697101; n = 1.
The test system of test [26] is CSNK1E. The conditions noted are these: read-out: apparent Kd; compound concentrations: 100 nM and 1000 nM (sheet 'Samples'), CATDS: 0.13524385654208201; n = 1.
For test [27], the system named is CSNK1G1. The conditions noted are these: read-out: apparent Kd; compound concentrations: 100 nM and 1000 nM (sheet 'Samples'), CATDS: 3.36950722911461E-2; n = 1.
Test [28] concerns CSNK1G3. The conditions noted are these: read-out: apparent Kd; compound concentrations: 100 nM and 1000 nM (sheet 'Samples'), CATDS: 3.7890071369445298E-2; n = 1.
The test system of test [29] is T1, DJA1.
T1 construct: gene DNAJA1
The conditions noted are these: read-out: apparent Kd; compound concentrations: 100 nM and 1000 nM (sheet 'Samples'), CATDS: 3.3060215115758199E-2; n = 1.

Test [30] deals with MAP4K5. The conditions noted are these: read-out: apparent Kd; compound concentrations: 100 nM and 1000 nM (sheet 'Samples'), CATDS: 3.4056635134305298E-2; n = 1.
Test [31] has as its system MAPK14. The conditions noted are these: read-out: apparent Kd; compound concentrations: 100 nM and 1000 nM (sheet 'Samples'), CATDS: 0.505182268244599; n = 1.
Test [32] deals with NLK. The conditions noted are these: read-out: apparent Kd; compound concentrations: 100 nM and 1000 nM (sheet 'Samples'), CATDS: 5.68204402660955E-2; n = 1.
The subject of test [33] is PKN3. The conditions noted are these: read-out: apparent Kd; compound concentrations: 100 nM and 1000 nM (sheet 'Samples'), CATDS: 3.0507466694278802E-2; n = 1.
Test [34] concerns PRKCA. The conditions noted are these: read-out: apparent Kd; compound concentrations: 100 nM and 1000 nM (sheet 'Samples'), CATDS: 4.1145920495800903E-2; n = 1.
The subject of test [35] is PRKCB. The conditions noted are these: read-out: apparent Kd; compound concentrations: 100 nM and 1000 nM (sheet 'Samples'), CATDS: 3.4087347473579097E-2; n = 1.
The subject of test [36] is PRKD2. The conditions noted are these: read-out: apparent Kd; compound concentrations: 100 nM and 1000 nM (sheet 'Samples'), CATDS: 3.50594175571005E-2; n = 1.
Test [37] deals with PRKD3. The conditions noted are these: read-out: apparent Kd; compound concentrations: 100 nM and 1000 nM (sheet 'Samples'), CATDS: 3.1320583757310602E-2; n = 1.
In test [38] the test system is RIPK2. The conditions noted are these: read-out: apparent Kd; compound concentrations: 100 nM and 1000 nM (sheet 'Samples'), CATDS: 4.9528140659543501E-2; n = 1.
[39] abbreviates: compound concentrations:100 nM and 1000 nM (sheet 'Samples').

For the compound `C[C@@H](Cn1ncnn1)Nc1ncc2cc(Oc3ccc(F)cc3F)c(=O)n(C)c2n1` [RO5067310-000], the potency estimated from few doses in test [1] (setting [39]) is 2270 nM; in [2] (setting [39]), 1750 nM; in [3], 1770 nM; in test [4] (setting [39]), 424 nM; in test [5] (setting [39]), 30.9 nM; in test [6] (setting [39]) it was 265 nM. In test [7] (setting [39]), the potency estimated from few doses was 3.25 nM.
For `NS(=O)(=O)c1ccc(N/N=C2\C(=O)Nc3ccc(Cl)cc32)cc1` [GW280670X], the potency estimated from few doses in test [1] (setting [39]) is 1880 nM; in test [8], 1330 nM; in test [9] (setting [39]), 2280 nM; in [10] it was 1090 nM; in test [11], 2000 nM; in test [12] it was 1290 nM. In addition, the potency estimated from few doses in [13] (setting [39]) was 1850 nM.
As to `Cl.Nc1n[nH]c2cc(-c3ccccn3)ccc12` [GSK2189892A], the potency estimated from few doses in test [1] (compound concentrations: 100 nM and 1000 nM (sheet 'Samples'), CATDS: 0.135716479442168) is 1470 nM; in test [2] (compound concentrations: 100 nM and 1000 nM (sheet 'Samples'), CATDS: 0.124475037217828), 1730 nM; in test [14], 1740 nM; in test [15], 1700 nM; in test [9] (compound concentrations: 100 nM and 1000 nM (sheet 'Samples'), CATDS: 0.119736809743275), 1880 nM; in test [16], 1660 nM. Moreover, the potency estimated from few doses was 1730 nM in test [17] (CATDS: 0.12469214085712101); 1880 nM in test [18] (compound concentrations: 100 nM and 1000 nM (sheet 'Samples'), CATDS: 0.119525040636944).
Turning to `COc1ccc(Nc2nccc(NCCNC(=O)Nc3ccccc3F)n2)cc1` [GSK1379901A], the potency estimated from few doses in test [19] (compound concentrations: 100 nM and 1000 nM (sheet 'Samples'), CATDS: 0.22973332446561601) is 1220 nM; in test [20] (CATDS: 0.19729380709152999) it was 1630 nM; in [17] (CATDS: 0.19454488197691899), 1680 nM; in test [13] (compound concentrations: 100 nM and 1000 nM (sheet 'Samples'), CATDS: 0.179031281586436), 2010 nM; in [21], 1490 nM.
In the case of `O=c1cc(N2CCOCC2)nc2n(Cc3cccc4ccccc34)ccn12` [GSK2333389A], the potency estimated from few doses in test [19] (setting [39]) was 889 nM; in test [22], 16.1 nM; in test [23], 214 nM; in test [18] (setting [39]), 1890 nM.
With `Cl.Cl.Cl.Fc1ccc(-c2ncn(C3CCNCC3)c2-c2ccnc(Nc3ccccc3)n2)cc1.Fc1ccc(-c2ncn(C3CCNCC3)c2-c2ccnc(Nc3ccccc3)n2)cc1` [SB-238039-R], the potency estimated from few doses in test [19] (compound concentrations: 100 nM and 1000 nM (sheet 'Samples'), CATDS: 3.8521875066841203E-2) was 704 nM; in test [20] (CATDS: 3.6331945852285497E-2) it was 873 nM; in test [24] it was 131 nM; in test [25], 6.61 nM; in test [26] it was 18.5 nM; in test [27], 1180 nM. The potency estimated from few doses in test [28] was 747 nM; in [29], 1290 nM; in [30], 1130 nM; in test [4] (compound concentrations: 100 nM and 1000 nM (sheet 'Samples'), CATDS: 4.2468368704664097E-2), 504 nM; in test [5] (compound concentrations: 100 nM and 1000 nM (sheet 'Samples'), CATDS: 0.108415283939704) it was 32.7 nM; in [31] it was 1.59 nM. The potency estimated from few doses in test [6] (compound concentrations: 100 nM and 1000 nM (sheet 'Samples'), CATDS: 5.19093996737921E-2) is 270 nM; in test [7] (compound concentrations: 100 nM and 1000 nM (sheet 'Samples'), CATDS: 0.16433458855485) it was 11.8 nM; in test [32], 206 nM; in [33], 1900 nM; in [34], 560 nM; in test [35], 1130 nM. In addition, the potency estimated from few doses in test [36] is 1000 nM; in [37], 1660 nM; in test [38], 311 nM.
